Results reported in PubChem BioAssay (NCI).
Compounds without any hit were thinned out: in the full panel of roughly 83,000, 20% have a hit.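 Testing used 96-well plates and a 48-hour single-concentration exposure. Example: -40 means 40% of the starting cells died.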 A number with no mark means an inactive call. Active and inactive are the calls of the source. How the source made its calls: active means growth percent below 10; inactive means the rest.

What was measured:
Test in all cases: NCI-60 one-dose screen, 48 h (100 = growth as untreated, 0 = no growth, -100 = all killed)
[1] = system: SR leukemia; conditions: 10 µM unless noted
[2] = system: RPMI-8226 leukemia; conditions: 10 µM unless noted
[3] = system: OVCAR-8 ovarian; conditions: 10 µM unless noted
[4] = system: OVCAR-5 ovarian; conditions: 10 µM unless noted
[5] = system: OVCAR-4 ovarian; conditions: 10 µM
[6] = system: IGROV1 ovarian; conditions: 10 µM unless noted
[7] = system: OVCAR-3 ovarian; conditions: 10 µM unless noted
[8] = system: HS 578T breast; conditions: 10 µM unless noted
[9] = system: NCI/ADR-RES ovarian; conditions: 10 µM unless noted
[10] = system: T-47D breast; conditions: 10 µM unless noted
[11] = system: BT-549 breast; conditions: 10 µM unless noted
[12] = system: MDA-MB-435 melanoma; conditions: 10 µM unless noted
[13] = system: SW-620 colon; conditions: 10 µM unless noted
[14] = system: HCT-116 colon; conditions: 10 µM unless noted
[15] = system: HCC-2998 colon; conditions: 10 µM unless noted
[16] = system: KM12 colon; conditions: 10 µM unless noted
[17] = system: MCF7 breast; conditions: 10 µM unless noted

Compound | growth [1] | growth [2] | growth [3] | growth [4] | growth [5] | growth [6] | growth [7] | growth [8] | growth [9] [%] | growth [10] | growth [11] | growth [12] | growth [13] | growth [14] | growth [15] | growth [16] | growth [17]
Fc1cc2[nH]ncc2c2c3c(c(-c4cn[nH]c4C(F)(F)F)nc12)C1CCC3C1 (stereo not given) | 5.5% (active) | 7.73% (active) | 10.2% | -7.74% (active) | 35% | -13% (active) | 10.6% | -10.8% (active) | 55.7 | 3.94% (active) | -60.7% (active) | 22.8% | 2.37% (active) | 1.87% (active) | 14.7% | 7.9% (active) | –
COc1ccc(-c2cc(-c3ccc(Cl)cc3)nc(NCCCCNc3ccnc4cc(Cl)ccc34)n2)cc1 | 9.44% (active) | 23.8% | -23.3% (active) | 96.2% | 73.3% | 60.8% | 96% | 81.5% | 72.2 | 78.1% | – | 93.8% | -61.8% (active) | 23.4% | 26.1% | 76.2% | -69.3% (active)
CCCCCCSc1ncnc2nc[nH]c12 | 85.2% | 84.8% | 95.5% | 98.9% | 88.4% | 82.6% | 103% | 102% | 91.3 | 73.1% | – | 84.9% | 101% | 85.1% | 93.5% | 86% | 94.6%
CC(C)(C)c1cc(C(=O)Nc2ccccc2C(=O)NCCN)cc(C(C)(C)C)c1 | -28.6% (active) | -25% (active) | -43.7% (active) | 27% | 43.3% | 46.8% | 18.9% | 75.3% | 23.2 | -14.6% (active) | – | -73.3% (active) | -56.8% (active) | -94.7% (active) | -59.1% (active) | -62.2% (active) | -63.1% (active)
CC1=CC[C@@H]2C(C)(C)[C@@H](O)CC[C@@]2(C)[C@@H]1COc1ccc2ccc(=O)oc2c1 | 71.5% | 19.8% | 30.5% | 98% | 31% | 57.9% | 41.2% | 44.2% | 17.5 | -10.1% (active) | 18% | 77.6% | 79.2% | 44.6% | 88% | 40.4% | 77.8%
Cc1ccc2c(c1)C(C)Cc1c(Cl)ncnc1N2C (stereo not given) | 22.6% | 28.2% | 11.9% | 40.4% | 19.5% | 61% | 6.8% (active) | 32.7% | 10.7 | 51.8% | – | 6.38% (active) | 16.6% | 12.9% | 20.5% | 9.89% (active) | –
CCN(CC)CC(C)Nc1ccc(C)c2sc3ccccc3c(=O)c12 (stereo not given) | 33.4% | 11% | 64.2% | 68.9% | 75.9% | 19.1% | 77.5% | 73.8% | 68.7 | 53.6% | 82.3% | 59.1% | 55.8% | 34.6% | 45.9% | 55% | 32.6%
Cc1c(Cn2cc(COc3ccc(Br)cc3)nn2)c(C)c(Cn2cc(COc3ccc(Br)cc3)nn2)c(C)c1Cn1cc(COc2ccc(Br)cc2)nn1 | 63.2% | 97.9% | 95.1% | 96.8% | 87.3% | 90.7% | 88.7% | 96.8% | 101 | 70.2% | 97.1% | 98.7% | 85% | 92.3% | 114% | 99.8% | –
COc1cc(-c2nc(SCCC(C)C)nc(Nc3ccccc3)c2C#N)cc(OC)c1OC | 79.8% | 92.2% | 97.7% | 99.4% | 88.3% | 100% | 103% | -8.69% (active) | 95.5 | – | 96.4% | 92.9% | 104% | 91.7% | 116% | 100% | 92.7%
COc1ccc(/C=C2\N=C(Nc3ccccc3)N(NC(=O)c3ccccn3)C2=O)cc1 | 95.2% | 88.2% | 100% | 122% | 90% | 95.7% | 105% | 95.3% | 97 | 63.6% | 94.1% | 98.7% | 102% | 90.1% | 105% | 96.1% | 87.5%
O=c1[nH]cnc2c1ccn2C1OC(CO)C(O)C1O (stereo not given) | 58.1% | 58% | 31.4% | 76.6% | 24.5% | 48.7% | 64.7% | 74.6% | 31.1 | 54.1% | 75.8% | – | 33.5% | 54.9% | 69.3% | 75.1% | 24.9%
CN(C)c1ccc(-c2ccc(-c3ccc(C(=N)N)cc3)s2)cc1 | 5.33% (active) | -40% (active) | 57.6% | -55.2% (active) | 8.97% (active) | -63.5% (active) | -85.3% (active) | 104% | 46.3 | -50.8% (active) | 96.2% | -77.6% (active) | -54.9% (active) | -45.3% (active) | -74.2% (active) | -73% (active) | -55.3% (active)
